Test results: PubChem BioAssay AID1117319 (Southern Research Institute, 2015)
The campaign covered roughly 260,000 compounds. About 1,500 (0.58%) were called active. Roughly 5% stayed inconclusive and do not appear here.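 The calls were made as follows: active = inhibition above a set limit at one or more doses, reproduced on every date tested; inconclusive = results disagree between test dates, or hit never tested in dose response; inactive = the rest.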 Not all results are given here. Potency and affinity values are given separately.

These compounds were tested against Virion infectivity factor (Human immunodeficiency virus type 1 group M subtype B (isolate BH10)) + Virion infectivity factor (Human immunodeficiency virus type 1 group M subtype B (isolate BRU/LAI)) + Virion infectivity factor (Human immunodeficiency virus type 1 group M subtype B (isolate PCV12)) + Virion infectivity factor (Human immunodeficiency virus type 1 group M subtype B (isolate HXB2)) + DNA dC->dU-editing enzyme APOBEC-3G (Homo sapiens) (UniProt P69720+P69721+P69722+P69723+Q9HC16) (assay: inhibitors of Vif binding to APOBEC3G peptide, primary screen, biochemical, TR-FRET, GST-Vif 1-94, biotin-A3G peptide, dose response retest (AID 1117319;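 also: Vif residues 1-94 fused to GST binding biotinylated APOBEC3G peptide 110-148; 0% = full assay without inhibitor and 100% = GST in place of GST-Vif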)). Conditions: hits give high values.

inhibition, inactive:
CC(C)CC(=O)Nc1ccnn1C1CCN(C(=O)c2ccccc2F)CC1 -2.89%
CCOC(=O)c1c(/N=C/N(C)C)sc(C)c1C -7.57%
O=C(CCCN1C(=O)c2ccccc2C1=O)N1CCc2ccccc2C1 -3.95%
CN1CCN(C(=O)CN2C(=O)CC(C)(C)S(=O)(=O)c3ccccc32)CC1 -1.94%
O=C(NCCc1ccccc1Cl)c1cc(COc2ccc(F)cc2F)on1 2.92%
O=C(COc1ccc(-c2nnco2)cc1)Nc1ccc(F)c(Cl)c1 -11.6%
N=c1c(C(=O)NCc2ccco2)cc2c(=O)n3ccccc3nc2n1CCc1ccccc1 19.6%
CCNC(=O)c1cc2c(=O)n3cccc(C)c3nc2n(CCc2ccccc2)c1=N -4.24%
CCOc1cc(N2CCOCC2)c(OCC)cc1NC(=O)C(C)(C)C 31%
CCOc1cc(N2CCOCC2)c(OCC)cc1NC(=O)CSc1nc(N)cc(=O)[nH]1 -6.18%
CCOc1cc(N2CCOCC2)c(OCC)cc1NC(=O)CSc1ncccn1 -9.38%
CCOc1cc(N2CCOCC2)c(OCC)cc1NS(=O)(=O)c1ccc2c(c1)CC(=O)N2 9.5%
CCN(CC)S(=O)(=O)c1ccc(N2CCOCC2)c(NS(=O)(=O)c2ccc(Cl)s2)c1 7%
CCOc1cc(N2CCOCC2)c(OCC)cc1NC(=O)C(C)C 32.2%
CC1CCCC(C)N1C(=O)COc1cccc(Oc2ccccc2)c1 (stereo unspecified) -6.13%
O=C(Oc1cc(-c2ccccc2)no1)c1cccc(C(F)(F)F)c1 12%
CCCN(CC(=O)Nc1ccccc1C)C(=O)c1ccc(C)c(S(=O)(=O)N2CCCCC2)c1 -7.29%
COc1ccc(C(=O)NCc2cccnc2)cc1Br 7.76%
CCCCn1c(N)c(N(CC)C(=O)/C=C/c2ccco2)c(=O)[nH]c1=O -7.61%
Cn1nnc(NC(=O)/C=C/c2ccco2)n1 11.5%
CCCCN1C(=O)NC(NC(=O)c2ccco2)(C(F)(F)F)C1=O (stereo unspecified) -1.08%
COC(=O)C(=C/C=C/c1ccco1)C(=O)OC 32.7%
CC1Cc2c([nH]c3ccccc23)C(=O)N1 (stereo unspecified) 0.31%
COc1c2ccoc2c(OC(C)=O)c2oc(C)cc(=O)c12 0.13%
COC(=O)Cn1cnc2c1c(=O)n(C)c(=O)n2C 1.38%
Cc1csc(NC(=O)C2CCCCN2S(=O)(=O)c2ccccc2)n1 (stereo unspecified) 1.7%
